Measurements reported in the supplement of paper PMC11732987, “Enantioselective OTUD7B fragment discovery through chemoproteomics screening and high-throughput optimisation” (Communications Chemistry, 2025).

What was measured:
Assay in all cases: log2 ratio of Biotin-Ahx-Ub-VS probe labelling (fragment/DMSO); higher = less target engagement (more negative = stronger competition), active = hit call of the paper (q ≤ 0.05, log2 ratio ≤ -1)
Conditions in all cases: compound concentration: 200 uM; treatment time: 3 h
USP34 = USP34 (UniProt Q70CQ2)
In short: (§1)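 Average log2 ratios of fragment over vehicle were obtained by unpaired t-test from global-median-normalised Spectronaut label-free quantities. Proteins with ≥2 unique peptides were included. HEK293T lysate (495 µg per sample) was treated in triplicate with fragment at 200 µM or vehicle for 3 h, then with Biotin-Ahx-Ub-VS at 0.5 µM final for 1 h, and labelled DUBs were NeutrAvidin-enriched and run by diaPASEF LC-MS/MS.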

USP36 = target: T1, USP36 (UniProt Q9P275)
T1 sequence (whole entry): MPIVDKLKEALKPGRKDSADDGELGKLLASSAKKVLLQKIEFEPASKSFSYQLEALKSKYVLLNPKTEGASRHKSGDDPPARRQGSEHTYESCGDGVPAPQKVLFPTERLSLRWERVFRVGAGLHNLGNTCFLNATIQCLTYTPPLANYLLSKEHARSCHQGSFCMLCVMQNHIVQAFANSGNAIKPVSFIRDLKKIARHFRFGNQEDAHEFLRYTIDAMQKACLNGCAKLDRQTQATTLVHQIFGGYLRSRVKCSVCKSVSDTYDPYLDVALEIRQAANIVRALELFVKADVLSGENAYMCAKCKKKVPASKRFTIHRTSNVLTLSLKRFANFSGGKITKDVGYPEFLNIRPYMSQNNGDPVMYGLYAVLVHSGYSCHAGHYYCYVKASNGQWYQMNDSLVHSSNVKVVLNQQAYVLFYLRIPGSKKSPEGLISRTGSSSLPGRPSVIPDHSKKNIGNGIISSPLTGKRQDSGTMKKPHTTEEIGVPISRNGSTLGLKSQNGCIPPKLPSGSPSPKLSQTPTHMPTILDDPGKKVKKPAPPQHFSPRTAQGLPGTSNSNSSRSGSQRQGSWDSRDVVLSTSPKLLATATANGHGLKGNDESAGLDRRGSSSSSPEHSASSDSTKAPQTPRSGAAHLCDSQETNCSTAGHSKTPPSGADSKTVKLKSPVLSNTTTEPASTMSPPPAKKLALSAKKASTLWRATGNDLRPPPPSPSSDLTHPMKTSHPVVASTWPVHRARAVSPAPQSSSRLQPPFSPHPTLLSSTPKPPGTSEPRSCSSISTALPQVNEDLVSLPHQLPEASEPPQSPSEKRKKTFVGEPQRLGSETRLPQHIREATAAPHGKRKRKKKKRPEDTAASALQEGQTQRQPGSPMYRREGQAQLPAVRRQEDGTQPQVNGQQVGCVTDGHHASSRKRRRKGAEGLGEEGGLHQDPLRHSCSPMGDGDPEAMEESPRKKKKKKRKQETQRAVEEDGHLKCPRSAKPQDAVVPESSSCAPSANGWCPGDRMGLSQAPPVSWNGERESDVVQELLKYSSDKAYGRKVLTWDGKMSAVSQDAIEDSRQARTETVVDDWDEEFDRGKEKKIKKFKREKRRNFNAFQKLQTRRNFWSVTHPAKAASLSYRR
In short: as §1

USP38 = target: T2, USP38 (UniProt Q8NB14)
T2 sequence (whole entry): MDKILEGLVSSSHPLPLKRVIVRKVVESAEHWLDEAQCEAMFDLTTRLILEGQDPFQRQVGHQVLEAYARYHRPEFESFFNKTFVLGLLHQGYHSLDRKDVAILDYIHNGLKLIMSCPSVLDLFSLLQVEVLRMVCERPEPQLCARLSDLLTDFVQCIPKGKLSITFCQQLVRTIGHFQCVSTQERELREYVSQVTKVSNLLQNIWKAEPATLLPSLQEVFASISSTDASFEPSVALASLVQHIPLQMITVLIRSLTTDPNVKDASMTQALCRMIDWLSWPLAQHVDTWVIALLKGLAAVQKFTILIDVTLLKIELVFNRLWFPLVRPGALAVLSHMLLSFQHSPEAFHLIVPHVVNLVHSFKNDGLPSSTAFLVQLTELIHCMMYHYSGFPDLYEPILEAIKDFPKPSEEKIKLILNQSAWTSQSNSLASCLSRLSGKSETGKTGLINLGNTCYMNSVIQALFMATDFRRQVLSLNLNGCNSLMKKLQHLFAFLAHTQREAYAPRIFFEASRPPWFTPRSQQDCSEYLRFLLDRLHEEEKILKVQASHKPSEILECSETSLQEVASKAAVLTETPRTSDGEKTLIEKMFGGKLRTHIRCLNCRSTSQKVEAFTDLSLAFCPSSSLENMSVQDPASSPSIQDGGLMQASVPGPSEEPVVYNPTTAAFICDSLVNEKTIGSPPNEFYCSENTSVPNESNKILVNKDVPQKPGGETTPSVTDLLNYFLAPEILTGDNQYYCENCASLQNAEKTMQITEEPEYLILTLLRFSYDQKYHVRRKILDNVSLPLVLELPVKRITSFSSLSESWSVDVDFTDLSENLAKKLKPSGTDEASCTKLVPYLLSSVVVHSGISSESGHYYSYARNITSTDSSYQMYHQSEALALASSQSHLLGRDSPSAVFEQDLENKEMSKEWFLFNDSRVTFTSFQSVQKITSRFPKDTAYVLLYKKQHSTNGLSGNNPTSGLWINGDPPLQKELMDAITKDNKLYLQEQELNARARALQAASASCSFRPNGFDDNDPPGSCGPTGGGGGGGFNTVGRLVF
In short: as §1

USP39 = target: T3, USP39 (UniProt Q53GS9)
T3 sequence (whole entry): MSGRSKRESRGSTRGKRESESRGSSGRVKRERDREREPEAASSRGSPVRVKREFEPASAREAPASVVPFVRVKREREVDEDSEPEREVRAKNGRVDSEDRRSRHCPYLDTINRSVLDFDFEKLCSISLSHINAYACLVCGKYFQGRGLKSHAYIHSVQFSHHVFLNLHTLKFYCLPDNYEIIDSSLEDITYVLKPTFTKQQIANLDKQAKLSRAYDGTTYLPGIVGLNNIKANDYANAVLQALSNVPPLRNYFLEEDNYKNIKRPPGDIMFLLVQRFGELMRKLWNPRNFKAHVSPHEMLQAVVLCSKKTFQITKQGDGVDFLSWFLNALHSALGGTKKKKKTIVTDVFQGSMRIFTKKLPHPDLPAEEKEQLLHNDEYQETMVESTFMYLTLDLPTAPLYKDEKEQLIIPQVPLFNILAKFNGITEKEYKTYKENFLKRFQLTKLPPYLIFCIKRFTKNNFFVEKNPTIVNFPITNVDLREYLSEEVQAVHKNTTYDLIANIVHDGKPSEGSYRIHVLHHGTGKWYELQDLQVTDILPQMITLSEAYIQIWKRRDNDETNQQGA
In short: as §1

USP4 = target: T4, USP4 (UniProt Q13107)
T4 sequence (whole entry): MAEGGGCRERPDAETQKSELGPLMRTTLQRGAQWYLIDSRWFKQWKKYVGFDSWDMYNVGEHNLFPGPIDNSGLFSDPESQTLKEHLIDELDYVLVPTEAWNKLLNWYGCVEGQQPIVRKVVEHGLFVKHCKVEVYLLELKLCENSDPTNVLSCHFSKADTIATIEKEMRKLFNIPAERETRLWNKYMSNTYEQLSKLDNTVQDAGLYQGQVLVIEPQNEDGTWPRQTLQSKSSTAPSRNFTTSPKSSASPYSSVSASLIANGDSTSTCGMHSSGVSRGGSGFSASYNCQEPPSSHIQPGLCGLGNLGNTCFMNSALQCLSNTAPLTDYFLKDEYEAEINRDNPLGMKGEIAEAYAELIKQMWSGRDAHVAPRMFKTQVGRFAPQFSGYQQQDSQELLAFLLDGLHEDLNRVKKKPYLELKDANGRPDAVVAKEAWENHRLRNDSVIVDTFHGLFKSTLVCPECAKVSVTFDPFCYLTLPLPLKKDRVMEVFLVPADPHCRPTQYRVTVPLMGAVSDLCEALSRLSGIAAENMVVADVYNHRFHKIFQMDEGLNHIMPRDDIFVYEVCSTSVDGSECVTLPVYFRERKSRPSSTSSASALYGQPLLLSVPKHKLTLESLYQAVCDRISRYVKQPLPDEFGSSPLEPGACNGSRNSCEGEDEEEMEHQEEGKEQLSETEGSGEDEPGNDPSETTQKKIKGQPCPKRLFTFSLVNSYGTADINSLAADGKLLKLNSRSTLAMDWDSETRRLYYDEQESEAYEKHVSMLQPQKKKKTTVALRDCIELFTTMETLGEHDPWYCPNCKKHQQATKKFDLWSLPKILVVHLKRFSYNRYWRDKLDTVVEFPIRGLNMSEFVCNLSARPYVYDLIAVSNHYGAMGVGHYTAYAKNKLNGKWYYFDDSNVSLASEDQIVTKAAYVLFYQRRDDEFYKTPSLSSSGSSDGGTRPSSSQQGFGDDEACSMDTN
In short: as §1

Measured: log2 ratio of Biotin-Ahx-Ub-VS probe labelling

USP34, sequence (Q70CQ2 whole entry, the tested form may be a part): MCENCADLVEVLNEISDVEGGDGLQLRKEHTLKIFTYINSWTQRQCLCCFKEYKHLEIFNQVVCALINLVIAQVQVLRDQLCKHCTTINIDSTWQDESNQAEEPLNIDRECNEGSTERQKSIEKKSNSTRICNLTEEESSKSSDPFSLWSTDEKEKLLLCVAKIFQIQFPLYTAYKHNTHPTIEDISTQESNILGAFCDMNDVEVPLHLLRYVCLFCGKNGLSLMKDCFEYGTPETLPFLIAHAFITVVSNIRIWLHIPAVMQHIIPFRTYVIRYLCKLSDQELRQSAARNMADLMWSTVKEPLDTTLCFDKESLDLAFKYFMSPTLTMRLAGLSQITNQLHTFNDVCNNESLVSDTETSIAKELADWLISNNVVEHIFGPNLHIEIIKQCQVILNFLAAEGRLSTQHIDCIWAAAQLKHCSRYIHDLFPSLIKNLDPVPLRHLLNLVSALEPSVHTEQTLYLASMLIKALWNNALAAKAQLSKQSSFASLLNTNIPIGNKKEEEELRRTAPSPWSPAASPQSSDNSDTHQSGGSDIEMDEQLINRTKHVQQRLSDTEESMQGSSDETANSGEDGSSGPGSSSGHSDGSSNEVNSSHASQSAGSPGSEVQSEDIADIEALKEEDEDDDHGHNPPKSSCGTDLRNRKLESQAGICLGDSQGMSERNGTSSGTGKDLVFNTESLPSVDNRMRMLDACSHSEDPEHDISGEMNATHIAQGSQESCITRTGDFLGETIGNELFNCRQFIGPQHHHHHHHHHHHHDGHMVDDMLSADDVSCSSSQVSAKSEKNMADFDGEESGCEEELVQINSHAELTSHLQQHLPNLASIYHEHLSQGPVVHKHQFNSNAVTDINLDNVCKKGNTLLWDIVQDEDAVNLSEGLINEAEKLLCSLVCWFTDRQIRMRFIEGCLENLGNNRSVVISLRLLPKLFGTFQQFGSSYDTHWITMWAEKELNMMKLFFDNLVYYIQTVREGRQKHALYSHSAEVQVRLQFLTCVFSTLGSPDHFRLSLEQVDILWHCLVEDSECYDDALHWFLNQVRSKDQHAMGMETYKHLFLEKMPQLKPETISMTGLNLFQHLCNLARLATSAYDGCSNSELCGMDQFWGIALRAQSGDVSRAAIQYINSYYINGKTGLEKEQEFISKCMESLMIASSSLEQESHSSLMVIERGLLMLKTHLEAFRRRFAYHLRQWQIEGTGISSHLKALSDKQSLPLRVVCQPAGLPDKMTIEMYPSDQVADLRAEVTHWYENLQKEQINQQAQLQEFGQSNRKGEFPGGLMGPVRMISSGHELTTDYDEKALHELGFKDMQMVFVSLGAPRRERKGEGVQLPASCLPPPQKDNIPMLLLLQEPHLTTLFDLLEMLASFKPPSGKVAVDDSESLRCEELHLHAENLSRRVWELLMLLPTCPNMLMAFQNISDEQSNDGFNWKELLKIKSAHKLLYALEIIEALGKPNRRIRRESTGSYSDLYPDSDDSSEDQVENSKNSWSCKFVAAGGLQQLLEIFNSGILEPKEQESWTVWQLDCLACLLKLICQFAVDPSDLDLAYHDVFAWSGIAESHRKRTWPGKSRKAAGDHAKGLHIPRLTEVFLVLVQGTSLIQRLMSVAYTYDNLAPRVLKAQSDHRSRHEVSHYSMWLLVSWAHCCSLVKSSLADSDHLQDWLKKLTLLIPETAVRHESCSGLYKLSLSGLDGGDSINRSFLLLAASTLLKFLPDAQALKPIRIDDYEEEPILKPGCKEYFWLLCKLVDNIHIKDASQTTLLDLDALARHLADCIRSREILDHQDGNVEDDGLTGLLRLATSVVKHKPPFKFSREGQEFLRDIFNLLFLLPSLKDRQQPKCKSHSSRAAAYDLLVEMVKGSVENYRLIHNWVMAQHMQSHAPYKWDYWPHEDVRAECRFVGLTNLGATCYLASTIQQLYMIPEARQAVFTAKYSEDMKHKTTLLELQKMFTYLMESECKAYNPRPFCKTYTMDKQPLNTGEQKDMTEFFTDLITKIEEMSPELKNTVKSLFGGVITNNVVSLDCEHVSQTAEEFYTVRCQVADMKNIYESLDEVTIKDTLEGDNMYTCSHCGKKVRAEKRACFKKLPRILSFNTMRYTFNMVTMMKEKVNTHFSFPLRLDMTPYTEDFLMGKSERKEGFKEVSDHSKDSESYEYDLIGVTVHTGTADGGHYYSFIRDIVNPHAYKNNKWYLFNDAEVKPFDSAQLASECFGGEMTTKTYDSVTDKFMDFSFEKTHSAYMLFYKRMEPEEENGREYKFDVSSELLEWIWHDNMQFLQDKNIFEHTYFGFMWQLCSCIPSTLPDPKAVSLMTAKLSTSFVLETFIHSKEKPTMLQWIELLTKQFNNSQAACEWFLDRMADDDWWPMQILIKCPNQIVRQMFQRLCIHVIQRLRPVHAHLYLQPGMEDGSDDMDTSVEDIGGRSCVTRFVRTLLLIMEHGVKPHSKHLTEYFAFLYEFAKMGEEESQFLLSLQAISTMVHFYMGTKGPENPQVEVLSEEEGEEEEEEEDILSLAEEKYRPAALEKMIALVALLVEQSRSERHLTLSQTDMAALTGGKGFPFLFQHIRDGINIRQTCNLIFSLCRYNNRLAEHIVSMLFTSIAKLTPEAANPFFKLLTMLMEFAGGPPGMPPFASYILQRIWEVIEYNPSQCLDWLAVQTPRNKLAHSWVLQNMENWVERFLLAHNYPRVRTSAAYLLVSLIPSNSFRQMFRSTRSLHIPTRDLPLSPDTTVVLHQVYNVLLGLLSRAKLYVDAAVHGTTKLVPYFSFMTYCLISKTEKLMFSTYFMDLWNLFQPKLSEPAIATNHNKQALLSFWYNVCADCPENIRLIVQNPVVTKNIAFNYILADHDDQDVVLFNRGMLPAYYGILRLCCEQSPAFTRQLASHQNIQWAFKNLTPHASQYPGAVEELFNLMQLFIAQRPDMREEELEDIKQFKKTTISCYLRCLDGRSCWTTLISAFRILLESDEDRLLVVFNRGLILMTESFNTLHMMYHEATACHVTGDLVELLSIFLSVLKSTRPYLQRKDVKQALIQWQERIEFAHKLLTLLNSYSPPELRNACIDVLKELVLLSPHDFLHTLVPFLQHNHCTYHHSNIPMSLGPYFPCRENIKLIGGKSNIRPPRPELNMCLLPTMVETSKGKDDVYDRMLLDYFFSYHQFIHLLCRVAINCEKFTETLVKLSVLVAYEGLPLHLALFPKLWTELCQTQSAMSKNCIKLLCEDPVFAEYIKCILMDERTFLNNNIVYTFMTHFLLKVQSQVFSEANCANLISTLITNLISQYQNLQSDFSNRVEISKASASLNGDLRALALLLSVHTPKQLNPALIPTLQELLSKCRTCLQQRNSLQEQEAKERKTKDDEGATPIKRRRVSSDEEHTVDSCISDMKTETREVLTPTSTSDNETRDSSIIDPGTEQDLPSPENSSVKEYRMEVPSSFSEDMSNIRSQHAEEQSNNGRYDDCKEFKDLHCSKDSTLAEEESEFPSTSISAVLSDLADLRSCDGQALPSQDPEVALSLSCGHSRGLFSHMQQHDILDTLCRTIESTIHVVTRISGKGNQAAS

Cc1ccc(CNC(=O)CCl)nc1C.Cl
inactive: USP34 -0.103 | USP36 0.158 | USP38 0.0543 | USP39 0.0861 | USP4 0.0382
